These results are taken from paper PMC4552634, “A New Set of Chemical Starting Points with Plasmodium falciparum Transmission-Blocking Potential for Antimalarial Drug Discovery” (PLoS ONE, 2015).

As usually defined, the % Inhibition is the drop in the measured response relative to a control, in per cent.

Each structure is given as a SMILES string. Among all 13,000 compounds or so, about 3,200 (25%) showed an effect of 50% or more. The list shows a part of the results.

The test system of this assay is P. falciparum stage V gametocytes. Also noted: BacTiter-Glo ATP luminescence viability of purified stage V gametocytes in 384-well plates, per cent inhibition versus DMSO. The conditions noted are these: 48 h, 5 µM; inhibitor.
Consider `Cc1cccc2nc(-c3ccc(-c4ccc(CNCc5cnn(-c6ccccc6)n5)cc4)s3)[nH]c12.O=C(O)C(F)(F)F` [TCMDC-132967], for which the “% Inhibition” value is 11.48%. Under `CCCCCCOc1ccc(C(=O)NCCC2CCN(CCCCCNC(=O)C=Cc3ccc(Cl)c(Cl)c3)CC2)cc1` [TCMDC-139569] stands 13.58%; under `C=CCC(C)n1ncc2c3c(N)nc(N)nc3ccc21` (stereo not drawn) [TCMDC-137867], -15.57%. Under `N#Cc1ccc2[nH]cc(CN3CCC4(CC3)CN(CCNCc3ccccc3)C(=O)O4)c2c1` [TCMDC-136732] stands -34.87%. Under `COc1cccc2cc(C(=O)N[C@@H](CC(C)C)C(=O)N[C@H](C=NN3CCOC3=O)CC(C)C)oc12` [TCMDC-136064] stands 12.6%. As for `Cc1cc(N2CCCCC2)nc2ccc(NC(=O)c3cccc([N+](=O)[O-])c3)cc12` [TCMDC-124423], the “% Inhibition” value was 6.095%. Under `Cc1cccc(C(=O)Nc2ccnc(N(C)CCCN(C)Cc3cccc(C#N)c3)c2)c1` [TCMDC-134968] stands 26.78%. Under `COc1ccc(CNC2CCN(C)CC2)cc1-c1ccc(S(=O)(=O)NC2CCC2)cc1` [TCMDC-132245] stands 84.43%; under `NC1CCN(Cc2ccc(-c3ccc(-c4nc5ccc(F)cc5[nH]4)s3)cc2)C1` (stereo not drawn) [TCMDC-133854], 66.76%; under `Cc1cnc(NCC2CCCCC2)nc1N[C@@H](CO)C(=O)Nc1ccccc1` [TCMDC-134859], -15.9%.

Consider `Cc1cc(N2CCCC2)nc(Nc2ccc(NC(=O)c3ccccc3)cc2)n1` [TCMDC-124713], for which the “% Inhibition” value is given as -11.14%. Under `CC(O)C(C)(CO)NCc1ccc2c3c(cccc13)-c1ccccc1-2` (stereo not drawn) [TCMDC-138117] stands 15.45%; under `CC1(C)N=C(N)N=C(N)N1OCCCCCOc1ccccc1` [TCMDC-131319], -2.033%; under `Fc1cccc(Nc2nc(NCc3ccc4ccsc4c3)nc(Nc3cccc(F)c3)n2)c1` [TCMDC-135140], 55.41%. Turning to `Nc1ccnc(N2CCC(CCOc3ccnc4cc(Cl)ccc34)CC2)c1` [TCMDC-141365], the “% Inhibition” value is given as -42.39%. With `CCCCCCNC(=O)C1Cc2c([nH]c3ccc(F)cc23)C2(CCN(Cc3ccccc3)CC2)N1` (stereo not drawn) [TCMDC-141303], the “% Inhibition” value turned out to be 21.59%.

Regarding `O=C(NCCN1Cc2ccccc2C1=O)c1ccc(Oc2ccc(C(=O)NCCN3Cc4ccccc4C3=O)cc2)cc1` [TCMDC-125669], the “% Inhibition” value was 22.87%. In the case of `Cn1c(Cc2ccccc2)nnc1Sc1ccc(C#N)c([N+](=O)[O-])c1` [TCMDC-135608] it was 73.99%.

Consider `CC(C)CNCc1cccc(-c2cccc(CN(C(=O)c3cccs3)C3CCN(Cc4ccccc4)CC3)c2)c1` [TCMDC-140565], for which the “% Inhibition” value stood at 96.32%. Turning to `COc1cccc2cc(C(=O)N[C@@H](CC(C)C)C(=O)NC3CC[C@@H](C)N(C(=O)Nc4ccncc4)CC3=O)oc12` (stereo partly drawn) [TCMDC-134320], the “% Inhibition” value was -6.979%. In the case of `Oc1cccc(-c2nc(-c3ccccc3)c(-c3ccc4oc5ccc(-c6[nH]c(-c7cccc(O)c7)nc6-c6ccccc6)cc5c4c3)[nH]2)c1` [TCMDC-124223] it was 14.59%; in that of `CC(Cc1ccc(S(=O)(=O)N(C(C)C)C(C)C)cc1)NCC(O)c1cccc(C(F)(F)F)c1` (stereo not drawn) [TCMDC-131526], 19.58%. Under `COc1cc(NC2CCCC(NCc3cn(S(=O)(=O)c4ccccc4)c4ccccc34)C2)nc2ccccc12` (stereo not drawn) [TCMDC-140505] stands 77.87%; under `COCC(C)n1c(C)cc(C(=O)CSc2nnc(Nc3ccccc3)s2)c1C` (stereo not drawn) [TCMDC-123611], 2.084%; under `Cc1cc(C(=O)N(Cc2ccc(-c3ccc(CNCCc4ccc(S(C)(=O)=O)cc4)cn3)cc2)C(C)CN(C)C)ccc1[N+](=O)[O-]` (stereo not drawn) [TCMDC-141521], 51.26%. In the case of `O=C(NCC(NCCCNc1cc(=O)c2ccccc2[nH]1)c1cc(Br)cc(Br)c1)C1=CCCC1` (stereo not drawn) [TCMDC-140317] it was -52.55%. As for `COc1ccccc1-c1cccc(CNC2CCN(CC3Cn4c(=O)ccc5ccc(F)c3c54)CC2)c1` (stereo not drawn) [TCMDC-134411], the “% Inhibition” value worked out at 15.92%. Under `CC(Cc1ccc(COc2ccc(CC(CO)NCCc3cccc(Cl)c3)cc2)cc1)NCCc1cccc(Cl)c1` (stereo not drawn) [TCMDC-139844] stands 116.5%; under `c1ccc2c(CNCCCCCCNCc3c(OCC4CC4)ccc4ccccc34)c(OCC3CC3)ccc2c1` [TCMDC-137839], 118.2%. Under `Cc1nccc2c(NC(=O)N[C@@H]3CCN(c4ncc(C(F)(F)F)cc4Br)C3)cccc12` [TCMDC-141942] stands 13.41%. In the case of `COc1ccc(CCC(C)(C)NCC(O)c2cccc(C(F)(F)F)c2)cc1` (stereo not drawn) [TCMDC-131504] it was -35.85%. Turning to `O=C(Nc1cccc(C2=NCCN2)c1)Nc1cccc(C2=NCCN2)c1` [TCMDC-124304], the “% Inhibition” value is recorded as -0.7345%.

Take `CC(C)c1sc(-c2ccc(C(C)(C)C)cc2)nc1C(=O)NCCCN1CCCC1=O` [TCMDC-133691]: the “% Inhibition” value is given as 25.46%. Under `O=C(NCCNc1ccnc(Nc2ccc(F)cc2)n1)Nc1ccccc1F` [TCMDC-133640] stands -0.7257%; under `CC(=O)Nc1csc(-c2cnc(/C=C(\C)C[C@@H]3OC[C@H](C[C@@H]4O[C@H]4[C@@H](C)[C@H](C)O)[C@@H](O)[C@H]3O)o2)c1` [TCMDC-131575], 0.669%.

As to `Cc1[nH]c(C)c(-c2ccc(Oc3ccc(O)cc3)cc2)c(=O)c1Cl` [TCMDC-136135], the “% Inhibition” value was found to be -17.77%. Under `Cc1noc(-c2ccccc2)c1CN1CCCC2(CC(C(=O)NCc3cccc(F)c3F)=NO2)C1` (stereo not drawn) [TCMDC-136606] stands -21.45%; under `N=c1c2c(n(Cc3cccc(Cl)c3)c3c1CCC3)CCCC2` [TCMDC-125614], 24.77%; under `COc1ccc(Nc2nccc(NCCNC(=O)Nc3cc(C)ccc3C)n2)cc1` [TCMDC-133644], -56.14%. On to `Cc1cc(=O)c(-c2ccc(Sc3ccc(Cl)cc3)cc2)c(C)[nH]1` [TCMDC-137403], for which the “% Inhibition” value was 33.38%. Under `O=C(NC1CCCCC1)c1ccc(O)c(-c2cccc(C(F)(F)F)c2)c1` [TCMDC-140163] stands -1.763%.

With `COc1ccc(Cc2c(Cl)nc3nc(N)nc(N)c3c2C)c(OC)c1OC` [TCMDC-137688], the “% Inhibition” value is 14.16%. Under `CN1CCN(c2ccnc3ccc(NC(=O)Nc4ccccc4Br)cc23)CC1` [TCMDC-139342] stands 15.44%; under `CO[C@H](C)[C@H](NC(=O)[C@H](CC(C)C)[C@H](CCC(F)(F)F)N(O)C=O)C(=O)Nc1nccs1` [TCMDC-138190], 15.4%; under `O=C(/C=C/c1ccc(Cl)c(Cl)c1)N1CCC(CN2CCC(c3c(-c4ccc(F)cc4)[nH]c4ccccc34)CC2)CC1` [TCMDC-140654], 18.04%. As to `O=c1c(Br)c(C(F)(F)F)[nH]c2ccc(Oc3ccccc3)cc12` [TCMDC-135798], the “% Inhibition” value was -15.2%. In the case of `CSc1cccc(Nc2nc3ccc(S(=O)(=O)NC(C)C(C)C)cc3n2[C@H](C)C(C)(C)C)c1` (stereo partly drawn) [TCMDC-136239] it was -63.84%; in that of `Cc1noc(C)c1-c1cccc(CNCc2ccc(-c3ccc(-c4nc5cc(C(F)(F)F)ccc5[nH]4)cc3)cc2)c1.O=C(O)C(F)(F)F` [TCMDC-133058], 15.98%; in that of `Cl.OCCNc1nc(Nc2ccc(Cl)cc2)nc2ccccc12` [TCMDC-125389], 1.912%. Under `CCCCCCNC(=O)C1Cc2c([nH]c3cc(Cl)ccc23)C2(CCN(CCC)CC2)N1` (stereo not drawn) [TCMDC-141297] stands -77.49%. Under `COCCN1CCC(NCC(C)(C)c2nc(-c3ccc(Cl)c(O)c3)c(-c3ccncc3)[nH]2)CC1` [TCMDC-140926] stands -95.92%; under `CCc1ccc(O)c(-c2cc(C(=O)Nc3cccnc3)[nH]n2)c1` [TCMDC-125321], -26.21%. Turning to `O=C(c1ccc(O)c(-c2cc(Cl)cc(Cl)c2)c1)N1CCCC1` [TCMDC-140161], the “% Inhibition” value is -10.57%. In the case of `CCOc1ncccc1CN1CCC(N2CCc3cc(NC(=O)c4cc(C)on4)ccc32)C1` (stereo not drawn) [TCMDC-135086] it was -27.43%; in that of `Cc1cccc2[nH]c(-c3ccc(-c4ccc(CNCc5ccc(CN)cc5)cc4)cc3)nc12` [TCMDC-132813], 65.29%; in that of `CN1CCN(c2cc3c(cc2Cl)CCN3C(=O)Cc2ccc(NC(=O)Nc3cccc4ccccc34)cc2)CC1` [TCMDC-139472], -2.627%. As for `Cc1cccc2nc(-c3ccc(-c4ccc(CN5CCC(C(N)=O)CC5)cc4)s3)[nH]c12.O=C(O)C(F)(F)F` [TCMDC-132695], the “% Inhibition” value is recorded as 10.69%. In the case of `O=[N+]([O-])c1ccc(Nc2nc(N/N=C/c3ccc(-c4ccc([N+](=O)[O-])cc4)o3)nc(Nc3ccccc3)n2)cc1` [TCMDC-123858] it was -4.596%; in that of `COc1ccc2nc(C)cc(Nc3ccc(Oc4ccc(Cl)cc4)c(Cl)c3)c2c1` [TCMDC-123477], -13.35%. In the case of `O=C(Nc1cc(F)cc(F)c1)N1CCOC(CCN2CCC(c3ccccc3)CC2)(c2ccc(Cl)c(Cl)c2)C1` (stereo not drawn) [TCMDC-135333] it was 17.76%. In the case of `c1ccc(Oc2ccc(Nc3ccnc4cc(-c5ccc(CN6CCCCC6)o5)ccc34)cc2)nc1` [TCMDC-138422] it was -0.3034%; in that of `CCCCN(CCCC)CCCCNc1c2ccc(Cl)cc2nc2ccc(OC)cc12` [TCMDC-137460], 99.56%.

On to `COc1cccc(NC(=O)c2cc([N+](=O)[O-])ccc2NC(=O)CN2CCc3ccccc3C2)c1` [TCMDC-123678], for which the “% Inhibition” value was 69.57%. On to `COc1ccc(-c2cc3ncn(CC(=O)N4CCN(c5cccc(OC)c5)CC4)c(=O)c3s2)cc1` [TCMDC-125255], for which the “% Inhibition” value is recorded as 66.27%. On to `CN(Cc1ccc(-c2ccc(C(F)(F)F)cc2)cc1)C(=O)Cn1c(CCc2cccc(F)c2F)nc(=O)c2ccc(N3CCN(CCN4CCCCC4)CC3)nc21` [TCMDC-136511], for which the “% Inhibition” value turned out to be 109.8%. In the case of `Fc1cccc(CNc2ncc(-c3ccsc3)c(-c3nccs3)n2)c1` [TCMDC-125374] it was 21.86%; in that of `Cc1cc(N[C@@H](Cc2ccccc2)C(=O)Nc2ccccc2)nc(NCCc2ccccn2)n1` [TCMDC-134749], 53.15%; in that of `Cc1cc(N[C@@H](CC(C)C)C(=O)NCc2cccs2)nc(Nc2ccccc2)n1` [TCMDC-134739], -4.41%. For the molecule `Cc1c(C)n(C2CCCCC2)c2ncnc(OC3CCN(CC(=O)N4CCCC4)CC3)c12` [TCMDC-124854], the “% Inhibition” value was 2.854%. Take `OC(CNC1CCCCCCC1)c1ccc(Cl)c(Cl)c1` (stereo not drawn) [TCMDC-141991]: the “% Inhibition” value is -9.212%. In the case of `CC(C)CNCc1cccc(-c2cccc(CN(CCN(C)C)C(=O)NCCc3ccccc3)c2)c1` [TCMDC-140620], the “% Inhibition” value is 102.4%. Under `COc1ccccc1N1CCN(CCCCN(C(=O)Nc2cccc(Cl)c2)C(=O)Nc2cccc(Cl)c2)CC1` [TCMDC-131986] stands -74.5%.
